# This is a sample that favours compounds with a hit; in the whole collection about 4.1% have one here.
# TIM10 inh: TIM10 yeast growth inhibition. S. cerevisiae TIM10 strain growth, BacTiter-Glo luminescence, 24 h. inhibition, % at 10 µM. 330,000 compounds, 1.4% hits. AID 463195;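 active = inhibition of 40% or more at the single tested concentration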;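 note: wild-type TIM10 isogenic control strain grown at permissive 25 °C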
# tim10-1 inh: growth inhibitors of tim10-1 mutant yeast; S. cerevisiae tim10-1 ts strain growth, BacTiter-Glo, 24 h; inhibition, % at 20 µM; 330,000 compounds, 2.2% hits;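 active = inhibition of at least 40%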;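 note: mutant grown at 25 °C; 0% = DMSO wells with yeast and 100% = wells holding no yeast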
# NLRP3 yeast inh: NALP3 inhibition in yeast | inhibition, % at 10 µM | Yeast reconstituted NLRP3/ASC/caspase-1, beta-gal luminescence, 24 h | 330,000 compounds, 0.39% hits;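 active = inhibition of 50% or more; inactive = inhibition below 50%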;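 note: plate controls were induced DMSO wells for no effect and uninduced yeast grown without galactose for full effect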
# NALP1 inh: blocks the NALP1 inflammasome reconstituted in yeast. S. cerevisiae NALP1/ASC/caspase-1 growth, X-gal OD620, 72 h. inhibition, % at 10 µM. 280,000 compounds, 0.61% hits. AID 2071; in the data active = inhibition mostly above about 24%, no sharp cut-off; inactive = mostly below about 32%
# PfHsp90 set2: inhibits growth of yeast expressing Plasmodium falciparum Hsp90. S. cerevisiae expressing PfHsp90, BacTiter-Glo ATP, 48 h; yeast lacking PDR1 and PDR3 efflux regulators. 310,000 compounds, 0.32% hits. inhibition, % at 9.4 µM. AID 504621;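 active = every replicate shows inhibition above about 80%, whatever the replicate mean, limit read from the data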;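 note: 0% = DMSO neutral controls and 100% = 20 µM radicicol positive controls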
# tim23-1 inh: tim23-1 yeast growth inhibition | S. cerevisiae tim23-1 growth, BacTiter-Glo luminescence, 24 h | inhibition, % at 20 µM | 330,000 compounds, 1.3% hits | AID 463212;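 active = growth inhibition of the mutant yeast at or above 50%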;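 note: temperature-sensitive mutant grown at 25 °C; plate controls were DMSO-treated mutant yeast for no effect and medium wells lacking yeast for full effect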
# TIM10 conf: confirmation of TIM10 yeast growth inhibitors | shares compounds with TIM10 inh | S. cerevisiae tim10 strain growth, BacTiter-Glo luminescence, 24 h | inhibition, % at 10 µM | 4,600 compounds, 63% hits | AID 463215;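 active = inhibition of yeast growth at or above a set limit in either of two replicates at 10 µM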;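 note: this counterscreen used the strain with wild-type TIM10; 0% = yeast with DMSO and 100% = medium wells lacking yeast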
# Starred values were filed as active, the others as inactive; / = no result given.
SMILES,TIM10 inh,tim10-1 inh,NLRP3 yeast inh,NALP1 inh,PfHsp90 set2,tim23-1 inh,TIM10 conf
CCOc1ccc(OCC(=O)OCC(=O)NCC2CCCO2)cc1 (stereo not given),5,6,10,/,/,6,/
c1ccc(-c2csc3nnc(SCc4ccc5c(c4)OCCO5)n23)cc1,41*,39,3,5,-15,40,30*
COc1ccc(-c2cc(-c3ccc(OC)c(OC)c3)n[nH]2)c(O)c1,47*,37,-5,34,7,44,25
Cc1noc(/C=C/N(C)C)c1S(=O)(=O)N(C)Cc1ccc(F)cc1,21,19,18,6,-63,33,/
O=[N+]([O-])c1cccc(/C=C/c2nc3ccc([N+](=O)[O-])cc3[nH]2)c1,54*,20,19,2,-20,42,58*
CCCCc1ccc(NC(=S)NCCc2ccc(F)cc2)cc1,42*,39,43,32,/,20,3
Cc1c(Cl)ccc2sc(NC(=O)C3CC3)nc12,44*,18,25,5,-23,50,38*
O=C(CN(CC1CCCO1)C(=O)CNS(=O)(=O)c1ccc(Cl)cc1)NC1CCCC1 (stereo not given),-6,-10,4,-15,9,10,/
N#Cc1cn(Cc2cccc(Cl)c2)c2ccccc12,-2,27,33,20,/,31,/
O=C(N/N=C/c1ccncc1)c1cc2ccccc2o1,43*,8,9,50,6,48,36*
O=C(NC1CCCCCCC1)NC1CCCCC1,50*,30,26,10,8,33,23
O=C(NC1CCCCC1)C(c1ccc(F)cc1)N(C(=O)c1csnn1)C1CC1 (stereo not given),4,-15,19,6,8,-1,/
FC(F)(F)c1cccc(NC(=S)NC2CCCC2)c1,33,37,17,17,-19,46,/
O=C(Cc1ccc(Cl)cc1)NC(=S)Nc1ccccc1N1CCOCC1,42*,28,-6,39,-118,44,34*
CCN(CC)S(=O)(=O)c1ccc(OC)c(NC(=S)Nc2cccc(C)c2C)c1,7,33,11,34,12,27,/
O=C(Nc1ccccc1C(=O)Nc1ccc(Br)cn1)c1cccc([N+](=O)[O-])c1,4,37,-3,14,-11,16,/
COc1ccc(-c2cc3nc(-c4ccccc4)cc(N4CCCC(O)C4)n3n2)cc1 (stereo not given),42*,40,3,5,-33,26,34*
COc1cccc2cc(-c3nc4ccccc4o3)c(=O)oc12,60*,26,27,6,67,30,67*
Cc1cc(Br)ccc1NC(=O)c1ccco1,-13,-9,25,8,-1,7,/
CCCCCOC(=O)CC(C(=O)OCCCCC)N1CCCCC1 (stereo not given),5,22,1,20,-4,22,/
COc1cc2c(C(=O)N3CCOCC3)c(CSc3ccccc3)n(C)c2cc1Br,40*,39,18,-8,-8,47,30*
COc1ccc(S(=O)(=O)N2CCN(C(=O)CCCN3C(=O)NC4(CCCC4)C3=O)CC2)cc1,-7,4,31,/,/,16,/
Cc1ccc(C2(C)NC(=O)N(CC(=O)N(C)CC(=O)Nc3cccc4ccccc34)C2=O)cc1 (stereo not given),5,2,-8,/,13,2,/
O=C(NN1C(=O)c2ccccc2NC1c1ccc([N+](=O)[O-])o1)c1ccc(Br)cc1 (stereo not given),55*,38,12,-5,-13,43,61*
NC(=O)c1ccc(NC(=O)c2ccc(CN3CCOCC3)cc2)cc1,43*,5,2,5,-3,7,-3
CC(=C/c1ccccc1)/C=N/N1CCN(Cc2ccc(C)cc2)CC1,4,-46,19,-3,-3,8,/
Oc1ccc(Cl)cc1CNc1ccc(Br)cn1,47*,34,19,19,/,31,23
CC(C)Cc1nnc(NC(=O)c2ccc(S(=O)(=O)N3CCCC3)cc2)s1,-18,-12,13,/,/,-5,/
COc1ccccc1CC(=O)N1CCN(S(=O)(=O)c2ccccc2)CC1,-7,5,16,20,-4,4,/

# Bioassay records (PubChem)
